Activity calls are given as the source filed them. Rule for the calls: active = hit-call score of the fitted dose curve at least 0.9, where 1 is the maximum; inactive = score below 0.9.

The values that follow come from PubChem BioAssay (EPA / NIEHS).

Read-out in the assay: ABC Transporter (ABCC3), ABCC3 (gene 8714)
Put plainly: LTEA_HepaRG_ABCC3: Life Technologies and Expression Analysis (LTEA) Assay for ABC Transporter (ABCC3) using HepaRG (AID 2283462). The settings on record: mRNA level, 48 h; actives raise or lower the signal. Here is the method:
LTEA_HepaRG is a cell based, multiplexed-readout assay that uses HepaRG, a human liver cell line, with measurements taken at 48 hours after chemical dosing on a 96-well plate.LTEA_HepaRG_ABCC3 is one of 102 assay component(s) measured in the LTEA HepaRG cell culture assay. It is a marker of NR mediated transport.Data from the assay component LTEA_HepaRG_ABCC3 was analyzed into 1 endpoint. This assay endpoint, LTEA_HepaRG_ABCC3, was analyzed with bidirectional fitting relative to DMSO as the negative control and baseline of activity. Using a type of inducible reporter, measures of mRNA induction for gain or loss-of-signal activity can be used to understand regulation of transcription factor activity. To generalize the intended target to other relatable targets, this assay endpoint is annotated to the transporter intended target family, where the subfamily is ABC transporter.
A total of 1060 chemcials from the ToxCast library were tested in eight-point concentration-response experiments. Cell culture and cytotoxicity assays were conducted at Thermo Fisher Scientific's Custom Services facility (Madison, WI). A single lot of human HepaRG cells (Thermo Fisher Scientific, Frederick, MD) was used for the cell culture experiments. 96-well format collagen type I coated plates of human HepaRG cells were prepared using established methods. Briefly, cryopreserved HepaRG cells were thawed, plated at a density of approximately 100,000 cells/well in HepaRG Thaw, Plate, and General Purpose media (HPRG770, Thermo Fisher Scientific), and incubated for 48 hours. 0.5% DMSO was selected as vehicle control to balance the requisite need of DMSO in HepaRG cultures to maintain differentiation (for example, baseline metabolism, proportions of hepatocytes vs. cholangiocytes), while enabling further hepatic receptor pathway activation (for example, PXR and CAR) in response to chemical exposure. 48 hours after plating, the culture medium was replaced with HepaRG Serum-Free Incudtion Media. Cells were exposed to each test chemical in duplicate and maintained in CO2 incubators for another 48 hours. Chemical plates were thawed to room temperature and 200x concentrations of treatment groups were prepared. 8-point conentration-reponse curves were made with the highest exposure at 100 uM, followed by half-log dilutions, all in 0.5% DMSO. Each test plate contained variouse controls, induction positive controls (1mM phenobarbital), cytotoxicity positive controls ([…] aflatoxin B1), vehicle controls (0.5% DMSO), and total lysis controls (0.5% DMSO). Cell morphology images were taken using an Essen IncuCyte FLR automated microscope, with six 96-well plates imaged in about 24 minutes. Images were captured and exported and JPEG files. Spent culture media was transfered to black-well plates for the LDH assay, and remaining media was sorted at -80 C for later use. Cells were treated with RLT buffer and frozen until shipped for gene expression analysis. Total RNA was isolated from the cell suspension in 75 uL of Buffer RLT (Qiagen, Germantown, MD 20874) by Quintiles/Expression Analysis (Durham, NC) using a custom isolation procedure. Total RNA from each plate well was transferred to a preamplification plate. Fluidigm's 96.96 Dynamic ArrayTM (Fluidigm, Amsterdam, the Netherlands) technology was used for gene expression analyses by quantitative reverse transcription polymerase chain reaction (qRT-PCR, performed by Quintiles/Expression Analysis, Durham, NC)89. Standard TaqManTM Assays (Applied Biosystems/ThermoFisher Scientific, Foster City, CA) were used to assess the expression of 93 genes selected based on their selectivity and sensitivity to important hepatic receptors known to be modulated by environmental chemicals; importance in human hepatocyte functionality; and hepatotoxicity. […]
With `CC1(C)NC(=O)N(c2ccc([N+](=O)[O-])c(C(F)(F)F)c2)C1=O`, the AC50 – broadly, the concentration giving half of the maximal activity seen – was 75.3 µM (active).

Regarding `CO[C@H]1/C=C/O[C@@]2(C)Oc3c(C)c(O)c4c(O)c(c(/C=N/N5CCN(C)CC5)c(O)c4c3C2=O)NC(=O)/C(C)=C\C=C\[C@H](C)[C@H](O)[C@@H](C)[C@@H](O)[C@@H](C)[C@H](OC(C)=O)[C@@H]1C`, the call was inactive.

For the compound `C[C@]12CC[C@@H]3c4ccc(O)cc4CC[C@H]3[C@@H]1CCC2=O`, the outcome was inactive.

Regarding `O=c1[nH]sc2ccccc12`, the outcome was inactive.

Regarding `CN1C(=O)CC[C@H]1c1cccnc1`, the call was inactive.

On to `Cc1occc1C(=O)Nc1ccc(C(=O)N2CCC(F)(F)/C(=C\C(=O)N3CCC(N4CCCCC4)CC3)c3ccccc32)cc1`, for which the AC50 is 47 µM (active).

Consider `CCCCCCCCCCCO`, for which the outcome was inactive.

In the case of `OCCO`, the compound was called inactive.

On to `O=C1O[C@H]([C@@H](O)CO)C(O)=C1O`, for which the outcome was inactive.

As to `COCC(C)OCC(C)OCC(C)O` (stereo not given), the result was inactive.

For the compound `NC(=O)c1nc(-c2cccc(-c3cc(F)ccc3OCC(F)(F)C(F)(F)F)c2)n[nH]1`, the AC50 was 84 µM (active).

On to `CCCCOC(=O)c1ccc(O)cc1`, for which the call was inactive.

As for `CN(C[C@@H](CC[N+]12CCC(C3CCCCC3)(CC1)CC2)c1ccc(Cl)c(Cl)c1)C(=O)c1cc(C(F)(F)F)cc(C(F)(F)F)c1`, the result was inactive.

Turning to `CC(=O)N1CCN(c2ccc(OC[C@H]3CO[C@](Cn4ccnc4)(c4ccc(Cl)cc4Cl)O3)cc2)CC1`, the AC50 is 91.8 µM (active).

For `CN1C(=O)N(c2ccccc2Br)Cc2cnc(Nc3ccc4c(c3)OCC(CO)O4)nc21` (stereo not given), the AC50 is 28.6 µM (active).

Take `O=C(O)Cc1cc(I)c(Oc2ccc(O)c(I)c2)c(I)c1`: the compound was called inactive.

In the case of `CN(C)C(=O)C1(N2CCCCC2)CCN(CC[C@@]2(c3ccc(Cl)c(Cl)c3)CN(C(=O)c3ccccc3)CCO2)CC1`, the AC50 is 79.4 µM (active).

Regarding `OC12N=C(c3ccccc3)SC1Cc1cc(Cl)ccc12` (stereo not given), the AC50 was 21 µM (active).

As to `c1ccc2n[nH]nc2c1`, the outcome was inactive.

In the case of `Cc1cccc2ccccc12`, the compound was classed as inactive.

`c1ccc(C[n+]2cccc3ccccc32)cc1`: the AC50 is 23.2 µM (active).

As for `COc1cccc([C@H](O)C2CCN(CCc3ccc(F)cc3)CC2)c1OC`, the call was inactive.

In the case of `O=C(OCCCCCCOC(=O)c1ccccc1)c1ccccc1`, the outcome was inactive.

Regarding `Cc1c2ccccc2c(C)c2c1ccc1ccccc12`, the AC50 was 12.7 µM (active).

With `Cc1ccc(C(C)C)cc1`, the outcome was inactive.

For the compound `O=C1c2ccccc2C(=O)N1CCc1noc(-c2ccc(CN3CCCCCC3)s2)n1`, the compound was called inactive.

In the case of `CCCCCCCCCCCC[N+](C)(C)C`, the call was inactive.

Consider `CCO[Si](CCCNC(N)=O)(OCC)OCC`, for which the result was inactive.

For `CCCOC(=O)c1cc(O)c(O)c(O)c1`, the result was inactive.

Take `CC(C)(c1cc(Br)c(O)c(Br)c1)c1cc(Br)c(O)c(Br)c1`: the result was inactive.

`O=CCCCC=O`: the call was inactive.

In the case of `Cc1cn([C@H]2C[C@H](N=[N+]=[N-])[C@@H](CO)O2)c(=O)[nH]c1=O`, the outcome was inactive.

`O=C(O)Cn1c(=O)n(Cc2ccc(Br)cc2F)c(=O)c2ccc(Cl)cc21`: the compound was classed as inactive.

In the case of `CCCCCCCC[Si](OCC)(OCC)OCC`, the result was inactive.

Turning to `CCN(CC)C(=O)c1cc(S(=O)(=O)Cc2ccccc2)c(N2CCC(c3ccccc3)CC2)cc1N(CC)CCN(C)C`, the AC50 is 31 µM (active).

Consider `Cc1cc2c(cc1C(F)(F)F)N(C(=O)Nc1ccc(Oc3cccnc3C)nc1)CC2`, for which the AC50 is 11.6 µM (active).

With `CCN(Cc1cccc(S(=O)(=O)O)c1)c1ccc(C(=C2C=CC(=[N+](CC)Cc3cccc(S(=O)(=O)O)c3)C=C2)c2ccccc2S(=O)(=O)[O-])cc1`, the compound was called inactive.

Regarding `Cc1ncc(CO)c(CO)c1O`, the result was inactive.

As for `O=C(Nc1ccc(Cl)cc1)Nc1ccc(Cl)c(Cl)c1`, the result was inactive.

As for `CN(C)c1ccc(C(=C2C=CC(=[N+](C)C)C=C2)c2ccc(N(C)C)cc2)cc1`, the AC50 was 85.8 µM (active).
